The sample as a whole holds a higher share of hits than the screen did.
Sm TGR inh: qHTS Assay for the Inhibitors of Schistosoma Mansoni Peroxiredoxins; Schistosoma mansoni thioredoxin glutathione reductase (TGR), Q962Y6; purified TGR, DTNB reduction, TNB absorbance 405 nm; Potency, µM (titrated, usually from 114 µM), for inactives: at the highest dose activity change, negative = inhibition, actives largely listed as inhibitors; 360,000 compounds, 3% hits; further: potency means the concentration at half of the fitted maximal effect; on the % scale 0 is the no-effect control and ±100 the full control effect; nearly all actives have a fitted effect of over 60% in size
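First, TGR (20 nM dispensed) and NADPH were mixed with compound. Second, a 15 min room-temperature incubation followed. Third, further NADPH and then DTNB were added to start the reaction. Finally, TNB absorbance was monitored kinetically.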
LmPK inh: qHTS Assay for Inhibitors of Leishmania Mexicana Pyruvate Kinase (LmPK) | Q27686 | purified LmPK, Kinase-Glo ATP luminescence, 1 h | Potency, µM (doses to about 57.5 µM), without a hit: at the top dose activity change, negative = inhibition, usual class: inhibitors | 290,000 compounds, 0.37% hits | AID 1721, 2009; further: potency means the concentration at half of the fitted maximal effect; on the % scale 0 is the no-effect control and ±100 the full control effect
Target sequence (Q27686 whole entry, looked up): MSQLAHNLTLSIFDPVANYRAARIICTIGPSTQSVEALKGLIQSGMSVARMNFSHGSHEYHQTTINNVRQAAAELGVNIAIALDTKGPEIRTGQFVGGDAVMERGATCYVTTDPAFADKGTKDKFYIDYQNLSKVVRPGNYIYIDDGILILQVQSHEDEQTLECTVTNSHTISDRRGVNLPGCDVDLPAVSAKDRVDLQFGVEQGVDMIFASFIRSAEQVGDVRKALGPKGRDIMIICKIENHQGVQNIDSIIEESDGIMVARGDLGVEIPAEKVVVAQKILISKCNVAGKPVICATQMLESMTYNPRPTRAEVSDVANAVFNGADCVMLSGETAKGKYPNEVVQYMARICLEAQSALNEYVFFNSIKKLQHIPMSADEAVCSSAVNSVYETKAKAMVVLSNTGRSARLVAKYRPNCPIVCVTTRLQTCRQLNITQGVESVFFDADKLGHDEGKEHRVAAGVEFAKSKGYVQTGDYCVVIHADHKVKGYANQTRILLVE
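Screened at intermediate enzyme activity to detect both inhibitors and activators: LmPK at 0.1 nM, with a 0.5 nM enzyme column as activation reference. PEP 0.5 mM, ADP 0.1 mM; ATP detected by luminescence after 1 h.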
Cycloheximide cs: Cycloheximide Counterscreen for Small Molecule Inhibitors of Shiga Toxin; cell reporter, cycloheximide protein synthesis inhibition counterscreen; 300,000 compounds, 12% hits; max response, %; in the data active means max response mostly above about 13%, no sharp cut-off; inactive means mostly below about 14%; further: read at 38.3 µM for the half of the compounds with a filed dose; 0% is about no effect
Giardia FBPA inh: qHTS Assay for Inhibitors of Fructose-1,6-bisphosphate Aldolase from Giardia Lamblia | Potency, µM (doses to about 59.6 µM), without a hit: at the highest dose activity, negative = inhibition, actives largely listed as inhibitors | AID 2451, 2010 | A8B2U2 | purified Giardia FBPA | 290,000 compounds, 0.71% hits; further: potency means the concentration at half of the fitted maximal effect; on the % scale 0 is the no-effect control and ±100 the full control effect; nearly all actives have a fitted effect of over 55% in size
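Giardia FBPA (40 nM reagent) was preincubated 10 min at RT with compound (up to 57.5 uM final), then substrate plus GAPDH/TPI/NAD/arsenate coupling system with diaphorase/resazurin was added; resorufin fluorescence (525/598 nm) was read after 20 min.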
Shiga inhibitor: A qHTS for Small Molecule Inhibitors of Shiga Toxin; Vero cells, Shiga toxin protein synthesis inhibition reporter; inhibition, % at 38.7 µM; 290,000 compounds, 9.2% hits; AID 2315, 2010; in the data active means inhibition mostly above about 28%, no sharp cut-off; inactive means mostly below about 43%; further: 0% is about no effect
TbPYK inhibitor: qHTS of Trypanosoma Brucei Inhibitors; pyruvate kinase (Trypanosoma brucei), Q57TT1; TbPYK enzyme, Kinase-Glo Plus ATP luminescence, 45 min; Potency, µM (highest dose often 76.8 µM), for inactives: at the highest dose activity, negative = inhibition, actives largely listed as inhibitors; 410,000 compounds, 0.12% hits; AID 624173, 2012; further: potency means the concentration at half of the fitted maximal effect; on the % scale 0 is the no-effect control and ±100 the full control effect; nearly all actives have a fitted effect of over 50% in size
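In this concentration-response screen, enzyme-free wells defined baseline while DMSO plates tracked drift. Each reaction combined TbPYK, substrate, compound and 130 uM ADP for 45 min at room temperature. Kinase-Glo Plus luminescence gave the signal.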
* hit, by the source's call; [ ] = another dose, or the depositor's remark. Unless noted, the call rests on the fitted dose curve; in most records, active means well fitted curve in the direction sought with a large enough effect; inconclusive means small, poorly fitted or top-dose-only effect, or another doubt; inactive means no such curve, though single readings can be large; an effect the other way counts as inactive or inconclusive.

What do the screens show for `c1ccc(-c2nc3nc4ccccc4nc3n2Cc2ccco2)cc1`?
Sm TGR inh: 10µM*; LmPK inh: -7%; Cycloheximide cs: 82*; Giardia FBPA inh: -14%; Shiga inhibitor: 137*; TbPYK inhibitor: 3%

Results for Cc1cc2c([nH]c3ccccc32)c2c1OC(C)(C)C=C2 ?
Sm TGR inh: 2%; LmPK inh: 3%; Cycloheximide cs: 47*; Giardia FBPA inh: -22%; Shiga inhibitor: 87*; TbPYK inhibitor: 1%

How did Cn1sc(NC(=O)c2ccc(Cl)cc2)nc1=O do in these assays?
Sm TGR inh: 3%; LmPK inh: -6%; Cycloheximide cs: 14*; Giardia FBPA inh: -24%; Shiga inhibitor: 33; TbPYK inhibitor: 2%

Results for CCC1Oc2nc(SC)nnc2-c2ccccc2N1C(=O)c1ccccc1 (configuration not stated) ?
Sm TGR inh: -10%; LmPK inh: 1%; Cycloheximide cs: 16*; Giardia FBPA inh: 6%; Shiga inhibitor: 41; TbPYK inhibitor: 4%

Results for COCC#Cc1ccc(C2NC(C(=O)O)CCC2C)cc1 (configuration not stated) ?
Giardia FBPA inh: 1%[12.9 µM]

How did C/C(=N\Nc1ccc(S(=O)(=O)N2CCOCC2)cc1[N+](=O)[O-])C(C)C do in these assays?
Sm TGR inh: 40µM*; LmPK inh: 1%; Cycloheximide cs: -1; Giardia FBPA inh: 5%; Shiga inhibitor: 7; TbPYK inhibitor: 6%

Results for CC(O)CN(C)C (configuration not stated) ?
TbPYK inhibitor: -7%

Results for CC(C)CC(=O)C1CCCN(C(=O)c2ccc3oc(Cc4ccccc4)nc3c2)C1 (configuration not stated) ?
Sm TGR inh: -8%; LmPK inh: 2%; Cycloheximide cs: 11; Giardia FBPA inh: 9%; Shiga inhibitor: -6; TbPYK inhibitor: 1%

What do the screens show for `CCN1CCN(C(=O)CS(=O)Cc2nc(-c3ccc(OC)cc3)oc2C)CC1` (configuration not stated)?
Sm TGR inh: inconclusive; LmPK inh: 10%; Cycloheximide cs: 0; Giardia FBPA inh: 2%; Shiga inhibitor: -12; TbPYK inhibitor: 1%

What do the screens show for `CCC(=O)Nc1cccc(C(=O)/C=C/c2ccccc2)c1`?
Sm TGR inh: inconclusive; LmPK inh: -1%; Cycloheximide cs: 25*; Giardia FBPA inh: -1%; Shiga inhibitor: 38; TbPYK inhibitor: -5%

Results for COc1cccc(/C=C2\SC(=S)N(C(C)C(=O)NC3C=CS(=O)(=O)C3)C2=O)c1 (configuration not stated) ?
Sm TGR inh: 0%; LmPK inh: 10%; Cycloheximide cs: 23; Giardia FBPA inh: 0%; Shiga inhibitor: 12; TbPYK inhibitor: -4%

What do the screens show for `O=C(NCc1ccccc1Br)C1CCCN(C(=O)N2CCOc3ccccc32)C1` (configuration not stated)?
Sm TGR inh: 1%; TbPYK inhibitor: -14%

How did CCC(C(=O)NC(=O)NC(C)=O)c1ccccc1 (configuration not stated) do in these assays?
TbPYK inhibitor: -9%

How did O=C(O)c1cccc(-c2ccc(/C=N/NC(=O)c3cccnc3)o2)c1 do in these assays?
Sm TGR inh: -14%; LmPK inh: 6%; Cycloheximide cs: 83*; Giardia FBPA inh: -17%; Shiga inhibitor: 171*; TbPYK inhibitor: -18%

What do the screens show for `CCCn1nnc(NC(=O)c2ccc3c(c2)OCO3)n1`?
Sm TGR inh: 17%; LmPK inh: -15%; Cycloheximide cs: 54*; Giardia FBPA inh: -1%; Shiga inhibitor: 89*; TbPYK inhibitor: -6%

What do the screens show for `CC(C)=CCC/C(C)=C/CO/N=C1/C[C@@H](O)[C@@H](O)[C@@H]2[C@@H]3C(=O)N(C4CCCCC4)C(=O)[C@H]3CC[C@@H]12`?
Giardia FBPA inh: -1%[12.9 µM]

How did Cc1cccc(NC(=O)CN2C(=O)C(c3ccc(F)cc3)=NC23CCCCCC3)c1C do in these assays?
Sm TGR inh: -14%; TbPYK inhibitor: 5%

What do the screens show for `CCOc1ccc(CNC(=O)Cc2ccc(NC(=O)N3CCSc4ncccc43)cc2)cc1`?
Sm TGR inh: 1%; TbPYK inhibitor: 7%[15.4 µM]

What do the screens show for `Cc1cccc(N=Nc2cnc(N)s2)c1`?
Sm TGR inh: 5%; LmPK inh: -3%; Cycloheximide cs: 47*; Giardia FBPA inh: 0%; Shiga inhibitor: 49*; TbPYK inhibitor: -9%

How did CC(C)c1ccc(NC(=O)CSC2=Nc3ccccc3C3=NC(CCC(=O)NCc4cccs4)C(=O)N23)cc1 (configuration not stated) do in these assays?
Sm TGR inh: 0%; TbPYK inhibitor: -6%

Results for COC(=O)c1ccc(NC(=O)C2CCCO2)cc1 (configuration not stated) ?
Sm TGR inh: -6%; LmPK inh: 2%; Cycloheximide cs: 38*; Giardia FBPA inh: 2%; Shiga inhibitor: 35*; TbPYK inhibitor: -2%

How did c1cncc(CSc2ccc(-c3cccs3)nn2)c1 do in these assays?
Sm TGR inh: 0%; LmPK inh: 2%; Cycloheximide cs: 26*; Giardia FBPA inh: -2%; Shiga inhibitor: 44*; TbPYK inhibitor: -3%

Results for S=C(NCc1ccco1)Nc1ccccn1 ?
Sm TGR inh: 14µM*; LmPK inh: 0%; Cycloheximide cs: 5; Giardia FBPA inh: -1%; Shiga inhibitor: 27; TbPYK inhibitor: -19%

Results for CCOc1ccc(C2C3=C(CCCC3=O)Nc3ccc4ncccc4c32)cc1 (configuration not stated) ?
Sm TGR inh: 18µM*; LmPK inh: 2%; Cycloheximide cs: -5; Giardia FBPA inh: 3%; Shiga inhibitor: -3; TbPYK inhibitor: 1%

What do the screens show for `O=C(Cc1nnc(NC(=O)Nc2ccccc2)s1)Nc1ccccc1`?
Sm TGR inh: 4%; LmPK inh: 5%; Cycloheximide cs: -2; Giardia FBPA inh: 1%; Shiga inhibitor: -2; TbPYK inhibitor: -1%

How did Cc1cccc(-c2nnc(-c3ccc(N)cc3)o2)c1 do in these assays?
Sm TGR inh: 3%; LmPK inh: -12%; Cycloheximide cs: 35*; Giardia FBPA inh: -3%; Shiga inhibitor: 75*; TbPYK inhibitor: -11%

What do the screens show for `COc1ccccc1OCCn1c(=O)n(C)c2ccccc21`?
Sm TGR inh: 1%; LmPK inh: -3%; Cycloheximide cs: 21*; Giardia FBPA inh: -2%; Shiga inhibitor: 28*; TbPYK inhibitor: -9%

What do the screens show for `O=C(COC(=O)c1cccc([N+](=O)[O-])c1)NCc1cccs1`?
Sm TGR inh: inconclusive; LmPK inh: 1%; Cycloheximide cs: 6; Giardia FBPA inh: 2%; Shiga inhibitor: 18; TbPYK inhibitor: -1%

What do the screens show for `COc1cc(/C=C2\C(=O)ON=C2c2ccccc2)cc(Br)c1O`?
Sm TGR inh: 1.6µM*; LmPK inh: -7%; Cycloheximide cs: -2; Giardia FBPA inh: -20%; Shiga inhibitor: -2; TbPYK inhibitor: 1%

Source: PubChem BioAssay
